The results in this text go back to PubChem BioAssay AID652054 (National Center for Advancing Translational Sciences (NCATS), 2013).

Hit rate of the full screen: of about 360,000 compounds, about 9,100 (2.5%) were called active. Roughly 4% stayed inconclusive and do not appear here. Cut-off read from the data, not from the text of the source: active = max response below about -50%; inconclusive = no clear call, values can overlap the other calls; inactive = above that. The full list was thinned out, with actives kept by preference.
% is set by controls: 0 for no effect and ±100 for the full control effect.

The target of the assay is D(3) dopamine receptor (Homo sapiens) (UniProt P35462). Put plainly: qHTS of D3 Dopamine Receptor Antagonist: qHTS. The conditions noted are these: D3R cells, DiscoveRx beta-arrestin luminescence, antagonist mode; active compounds read low. The gist of the method: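 Cells expressing the human receptor were seeded at 1500 cells/well, incubated overnight at 37 degrees C in 5% CO2, then exposed to library compounds with dopamine controls for 90 minutes at 37 degrees C before luminescent detection.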
Chain of D(3) dopamine receptor (Homo sapiens) (P35462 whole entry, looked up): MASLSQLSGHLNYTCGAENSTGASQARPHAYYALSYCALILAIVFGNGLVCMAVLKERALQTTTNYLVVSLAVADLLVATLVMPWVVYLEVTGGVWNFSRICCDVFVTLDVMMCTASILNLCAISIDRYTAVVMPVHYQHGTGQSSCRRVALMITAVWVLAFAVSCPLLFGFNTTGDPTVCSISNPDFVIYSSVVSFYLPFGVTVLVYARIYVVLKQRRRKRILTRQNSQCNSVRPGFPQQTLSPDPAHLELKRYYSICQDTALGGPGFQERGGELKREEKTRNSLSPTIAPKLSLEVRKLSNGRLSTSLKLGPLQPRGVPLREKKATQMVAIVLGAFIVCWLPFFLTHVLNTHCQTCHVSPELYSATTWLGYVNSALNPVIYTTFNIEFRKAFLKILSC
For `COc1ccc(CC(=O)NCC(=O)N/N=C/c2cc(Br)ccc2OC)cc1`, the max response, negative = inhibition was 20.7% (inactive).

With `CCN(CC)CCNCc1ccc(OCc2ccc(Cl)nc2)c(OC)c1`, the max response, negative = inhibition is -23.1% (inactive).

Regarding `O=[N+]([O-])c1ccc(CN2CC(N3CC=CC3)CS2(=O)=O)cc1` (stereo unspecified), the max response, negative = inhibition is 9.3% (inactive).

On to `Cc1nnc(SCC(=O)NNC(=O)c2ccc(Cl)cc2)n1CC1CCCO1` (stereo unspecified), for which the max response, negative = inhibition was -18.7% (inactive).

On to `N#Cc1ccc(C(=O)Nc2nc(-c3cccs3)c(C(=O)C(F)(F)F)s2)cc1`, for which the max response, negative = inhibition was -58.8% (active).

Consider `COc1ccccc1N1CCN(CCCCOc2ccc(F)cc2)CC1`, for which the max response, negative = inhibition was -78.2% (active).

With `O=C(NCc1nnc(SCC(=O)N2CCC(Cc3ccccc3)CC2)o1)c1ccco1`, the max response, negative = inhibition is -56.2% (active).

As for `O=C(Nc1ccc(Cl)cc1)C1Cc2c(-c3ccc4c(c3)OCO4)ccnc2O1` (stereo unspecified), the max response, negative = inhibition is -10.5% (inactive).

For the compound `CCC(c1nc2ccccc2[nH]1)n1c(=O)c(-c2cccs2)nc2ccccc21` (stereo unspecified), the max response, negative = inhibition is -19.2% (inactive).

Consider `CCCCC(=O)N(C)c1c(CC)nc2c(OCc3ccc(Cl)cc3Cl)cccn12`, for which the max response, negative = inhibition was -63.9% (active).

`Cn1cc(Cl)c(C(=O)NNC(=S)Nc2cccc(Cl)c2)n1`: the max response, negative = inhibition is -24.3% (inactive).

As to `O=C1NC[C@@H](CCCCN2CCN(CCc3ccc(O)cc3)C(=O)C2=O)N(CC2CCCCC2)C1=O`, the max response, negative = inhibition was 0% (inactive).

With `Cc1cc(C(=O)NC2CC(C)(C)Cc3c2cnn3-c2ccccc2)n[nH]1` (stereo unspecified), the max response, negative = inhibition is -0.849% (inactive).

On to `CC1(C(=O)NS(=O)(=O)c2ccc(C#N)cc2)CCN1C(=O)c1ccc(C2CCCCC2)cc1` (stereo unspecified), for which the max response, negative = inhibition was -14.3% (inactive).

Turning to `CCc1nc2c(OCCc3cccc(OC)c3)cccn2c1N(C)C(=O)c1ccc(C)cc1`, the max response, negative = inhibition was -6.67% (inactive).

With `CCOC(=O)c1cc(-c2sc(NC(=O)c3ccccc3)nc2C)n(-c2ccc(Br)cc2)n1`, the max response, negative = inhibition was 24% (inactive).

For the compound `CC(C)(C)Cc1c(C2CCCCC2)nc2ccc(Br)cn12`, the max response, negative = inhibition was 20.9% (inactive).

For the compound `CCCCOCCCNC(=O)C[C@@H]1C[C@@]2(C(=O)OC)CCCCC=C2N(CCC2=CCCCC2)C1=O`, the max response, negative = inhibition was 0% (inactive).

With `CC1(C(=O)Nc2ccc3c(c2)OCCO3)CN(S(C)(=O)=O)CC(=O)N1Cc1cccc(F)c1` (stereo unspecified), the max response, negative = inhibition is 3.16% (inactive).

`CC1(C)Cc2ccccc2/C(=C/C(=O)c2ccccc2)N1`: the max response, negative = inhibition was 3.22% (inactive).

As for `CCCN(CCC)CCNC(=O)c1cc2c(C)nc3ccccc3c2o1`, the max response, negative = inhibition was -52.4% (active).

With `O=C(NCC(F)(F)F)c1ccc(S(=O)(=O)NCCc2ccc3c(c2)OCCO3)cc1`, the max response, negative = inhibition is 18.6% (inactive).

For the compound `N#Cc1ccc(-c2nc3c(Cl)cc(C(F)(F)F)cn3c2Cc2ccccc2C(F)(F)F)cc1`, the max response, negative = inhibition was 8.9% (inactive).

Regarding `C[C@@H]1CC2=C(C(=O)OC(C)(C)O2)[C@@H](C2CC2)O1`, the max response, negative = inhibition was 20% (inactive).

Consider `COc1ccc(NC(=O)CN2C(=O)NC(C)(c3ccccc3)C2=O)cn1` (stereo unspecified), for which the max response, negative = inhibition is 28.1% (inactive).

Turning to `CC1(C)CC(=O)C=C(NCCCNC2CCCCC2)C1`, the max response, negative = inhibition was 1.63% (inactive).

Regarding `C[C@H](NC(=O)CC[C@H]1O[C@@H](n2ccc(=O)[nH]c2=O)[C@H](O)[C@@H]1O)c1cccc2ccccc12`, the max response, negative = inhibition is -12.4% (inactive).

Take `Cc1cc(-c2n[nH]c(=S)n2/N=C/C(Br)=C/c2ccccc2)n[nH]1`: the max response, negative = inhibition was -70.4% (active).

For `c1ccc(-c2cnc(CN3CCN(c4ccccc4)CC3)o2)cc1`, the max response, negative = inhibition is -58.1% (active).

Regarding `COc1cccc(CN2CCN(Cc3ccc4cccc(F)c4n3)CC2CCO)c1` (stereo unspecified), the max response, negative = inhibition is -65.2% (active).

Regarding `Cn1cnc(S(=O)(=O)N2C[C@@H](O)COC[C@@H]3O[C@H](CC(=O)NC4CCC4)CC[C@H]32)c1`, the max response, negative = inhibition was 17.2% (inactive).

For the compound `O=C(COc1ccc(S(=O)(=O)N2CCCC2)cc1[N+](=O)[O-])N1CCCCC1`, the max response, negative = inhibition was -6.05% (inactive).

For `O=C(CNC(=O)c1ccc2ccccc2c1)Nc1ncccc1O`, the max response, negative = inhibition was 8.18% (inactive).

Take `CCn1c(SCC(=O)NCC2CCCO2)nc2ccccc21` (stereo unspecified): the max response, negative = inhibition was 1.46% (inactive).

On to `COc1ccc2cc(C3=CC(=O)C[C@H](c4ccc5c(c4)OCO5)C3)ccc2c1`, for which the max response, negative = inhibition was 6.05% (inactive).

For `Cc1nnc(OCC(=O)NCCC2=CCCCC2)c2ccccc12`, the max response, negative = inhibition is -80.1% (active).

`O=S1(=O)CCN(Cc2ccccc2)CC1`: the max response, negative = inhibition is -8.1% (inactive).

As for `CCOC(=O)C1CCN(C(=O)c2ccccc2N(C)S(=O)(=O)c2ccccc2)CC1`, the max response, negative = inhibition is -4.73% (inactive).

`Cn1c(CCN2CCN(c3ccccn3)CC2)nc2cc(NS(=O)(=O)c3ccc(F)cc3)ccc21`: the max response, negative = inhibition was 0% (inactive).

For `Fc1ccccc1OCCCCn1cncn1`, the max response, negative = inhibition was 2.5% (inactive).

Regarding `COc1ccc(Cl)cc1NC(=O)NCC1CCN(Cc2ccccc2F)CC1`, the max response, negative = inhibition was -85.7% (active).

Consider `CCOC(=O)C(C)n1cnc2c(nnn2-c2cccc(OC)c2)c1=O` (stereo unspecified), for which the max response, negative = inhibition is -57.8% (active).

For the compound `CCn1c(=S)[nH]c2sc3c(c2c1=O)CCCCC3`, the max response, negative = inhibition is -15.3% (inactive).

`O=CN1CCN(C2CC(=O)N(c3ccc4c(c3)OCO4)C2=O)CC1` (stereo unspecified): the max response, negative = inhibition was -17.5% (inactive).

Consider `Cn1cnnc1Sc1ccc(S(C)(=O)=O)cc1[N+](=O)[O-]`, for which the max response, negative = inhibition is -78.8% (active).

Turning to `Cc1cc(=O)c2ccc(NC(=O)c3ccccc3)cc2[nH]1`, the max response, negative = inhibition is 13.3% (inactive).

With `Cc1c(NC(=O)c2coc(=O)c(Br)c2)c(=O)n(-c2ccccc2)n1C`, the max response, negative = inhibition was -83.3% (active).

Regarding `CCCNC(=O)C1(C)CCN1C(=O)C1(c2ccccc2)CC1` (stereo unspecified), the max response, negative = inhibition was -7.67% (inactive).

`CN(CC(=O)Nc1ccc(Cl)cc1)CC(=O)Nc1cccc2ccccc12`: the max response, negative = inhibition was -3.81% (inactive).

`N=c1c2c3c(sc2ncn1CCCN1CCOCC1)CCCCC3`: the max response, negative = inhibition was 8.56% (inactive).

Turning to `CCCCOCCCNC(=O)c1ccccc1OCC`, the max response, negative = inhibition is -16.2% (inactive).

With `CC(=O)Nc1ccc(N2C(=O)C3C4C=CC(CC4)C3C2=O)cc1` (stereo unspecified), the max response, negative = inhibition was 3.35% (inactive).

On to `Cn1c(C(=O)N2CCC(C(N)=O)CC2)cc2c(=O)n(C)c3ccccc3c21`, for which the max response, negative = inhibition was 0% (inactive).

For the compound `O=C(NCc1cccnc1)c1cc(C2CCCCN2C(=O)CCc2ccccc2)on1` (stereo unspecified), the max response, negative = inhibition is -10.2% (inactive).

For the compound `O=C(CCN1CCCO1)N1CCCC(N2CCN(c3cccc(C(F)(F)F)c3)CC2)C1` (stereo unspecified), the max response, negative = inhibition was -5.11% (inactive).

Regarding `O=C(c1ccc(-c2ccccc2)cc1)C1CCCN(C(=O)c2cncs2)C1` (stereo unspecified), the max response, negative = inhibition was -57.7% (active).

On to `Cc1ccc(S(=O)(=O)NC(=O)N2CCCC(C)(C)C2)cc1`, for which the max response, negative = inhibition was 2.79% (inactive).

`COc1ccc(C(CNC(=O)c2cccc(S(=O)(=O)Nc3ccc(Br)cc3)c2)N(C)C)cc1` (stereo unspecified): the max response, negative = inhibition is -53.5% (active).

For the compound `Nc1nc2c(ncn2[C@@H]2O[C@H](CNCc3ccc(OCCCN4CCOCC4)cc3)[C@@H](O)[C@H]2O)c(=O)[nH]1`, the max response, negative = inhibition is -3.82% (inactive).

`Cc1ccc(C(=O)OCC(=O)NC2CCCCCCC2)cc1C`: the max response, negative = inhibition was 5.37% (inactive).

As to `Cc1nc(C(F)(F)F)ccc1C(=O)N1CCC1(C)C(=O)NS(=O)(=O)c1ccccc1Cl` (stereo unspecified), the max response, negative = inhibition was -15.5% (inactive).

Turning to `O=C(C[n+]1ccc2c(c1)nnn2-c1ccccc1)c1ccc(Cl)cc1`, the max response, negative = inhibition is -54.4% (active).

Turning to `COc1ccccc1NC(=S)N1CCN(C(c2ccccc2)c2ccccc2)CC1`, the max response, negative = inhibition is -5.17% (inactive).

Turning to `O=C(CSc1ccc(Cl)cc1)NC1CC1`, the max response, negative = inhibition is 20.3% (inactive).

For the compound `COc1ccc(/C=C(\NC(=O)c2ccccc2)C(=O)NCCN2CCOCC2)cc1OC`, the max response, negative = inhibition was -3.81% (inactive).

As for `CN1CCN(CCCCOc2cccc3ccccc23)CC1`, the max response, negative = inhibition is -59% (active).

Regarding `COc1ccc(NC(=O)N(C)C[C@@H]2OCc3cn(nn3)CCCC(=O)N([C@H](C)CO)C[C@H]2C)c(OC)c1`, the max response, negative = inhibition was -1.72% (inactive).

With `COc1cccc(/C=C/C(=O)Nc2ccc3c(c2)OCCO3)c1`, the max response, negative = inhibition is -6.81% (inactive).

As for `CC(=O)C[C@@H]1OC[C@H](CO)N1S(=O)(=O)c1ccc(C)cc1`, the max response, negative = inhibition is 6.66% (inactive).

For the compound `COc1ccc(CC(N)c2csc(NC(=O)NC(c3ccccc3)c3ccccc3)n2)cc1` (stereo unspecified), the max response, negative = inhibition is -20.6% (inactive).

Take `Nc1ncnc2c1ncn2[C@@H]1O[C@H](CNC(=O)[C@H](N)Cc2cccnc2)[C@@H](O)[C@H]1O`: the max response, negative = inhibition was 1.65% (inactive).

For the compound `CCCNC(=O)C1(C)CCCN(C(=O)c2oc3ccccc3c2C)C1` (stereo unspecified), the max response, negative = inhibition was -13.3% (inactive).

Regarding `C[C@@H]1CN([C@H](C)CO)C(=O)CCCn2nncc2CO[C@@H]1CN(C)S(=O)(=O)c1cccc(C#N)c1`, the max response, negative = inhibition is -18.1% (inactive).

For `CCCCCc1c(-c2cccc(Br)c2)ncn1CCc1ccccc1OC`, the max response, negative = inhibition is 19.8% (inactive).

Turning to `Cc1ccc(N2C(=O)CC(NCc3ccc4c(c3)OCO4)C2=O)cc1Cl` (stereo unspecified), the max response, negative = inhibition was -53.6% (active).

With `Cc1cc(OCCCN2CCN(Cc3ccccc3)CC2)ccc1[N+](=O)[O-]`, the max response, negative = inhibition is -14.9% (inactive).

As to `COC(=O)C[C@@H]1C=C[C@@H](NC(=O)c2cccnc2)[C@@H](CO)O1`, the max response, negative = inhibition is -2.19% (inactive).

Regarding `CC(C)CNC(=O)COC(=O)/C=C/c1ccccc1[N+](=O)[O-]`, the max response, negative = inhibition was -8.96% (inactive).

For the compound `CN(C)CCNC(=O)c1cccc(-c2cnc3c(NC=O)cc(-c4cccc(C(F)(F)F)c4)cn23)c1`, the max response, negative = inhibition was 0% (inactive).

On to `CCC(C)C(CO)NC(=O)/C=C/[C@H]1O[C@@H](n2cnc3c(NC(=O)c4ccccc4)ncnc32)[C@H](O)[C@@H]1O` (stereo partly specified), for which the max response, negative = inhibition is 10.7% (inactive).

On to `CCOC(=O)C1CCN(S(=O)(=O)c2cc(F)ccc2OC)CC1`, for which the max response, negative = inhibition was 2.14% (inactive).

For the compound `COc1cc(-c2nnc(NC(=O)CS(=O)(=O)c3ccc(Cl)cc3)o2)cc(OC)c1OC`, the max response, negative = inhibition is -6.21% (inactive).

For the compound `COc1ccc(CCCNC(=O)C2Cc3c(-c4cccc(C(N)=O)c4)ccnc3O2)cc1` (stereo unspecified), the max response, negative = inhibition is 2.06% (inactive).

Consider `CCc1c(-c2ccc(F)cc2)ncn1Cc1cccc(-c2ccccc2)c1`, for which the max response, negative = inhibition was -10.3% (inactive).

In the case of `COc1ccccc1Cc1c(-c2ccc(Cl)cc2)nc2c3ccccc3ccn12`, the max response, negative = inhibition was 7.3% (inactive).

For `Cc1cc(C)cc(C(=O)NC(=S)Nc2ccc3[nH]c(=O)[nH]c3c2)c1`, the max response, negative = inhibition is -10.1% (inactive).
